# Experimental data taken from PubChem BioAssay (NCATS).
# Values joined by “and” are separate entries in the source; they are usually repeats but may differ in a detail not shown here. Equal entries are not always repeated. Unmarked numbers belong to inactive results. Records with an inconclusive call do not appear. Entries that show only a call come without a potency. Active and inactive are the calls of the source. Unless noted, calls come from the whole dose curve; as a rule, active = well fitted curve in the direction sought with a large enough effect; inconclusive = small, poorly fitted or top-dose-only effect, or another doubt; inactive = no such curve, though single readings can be large; an effect the other way counts as inactive or inconclusive.
# Experiments:
# [1] = qHTS assay for small molecule activators of the nuclear factor-kappa B (NF-kB) signaling pathway (AID 651749; active = well fitted activation curve with a large enough effect in the signal ratio; the % refers to the signal ratio); settings: NF-kB-bla ME-180 cells, beta-lactamase FRET ratio, 16 h; stronger effect = higher value
# Procedure, shortened: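 FRET-based beta-lactamase detection in ME-180 cells reports NF-kB response-element-driven transcription following overnight (16 hr) compound treatment.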
# [2] = qHTS assay for small molecule disruptors of the mitochondrial membrane potential - 1 hr assay (AID 651754; calls by dose curve; note: nearly all actives have a fitted effect of over 35% in size; note: potency is the fitted concentration of half-maximal effect); settings: series mostly up to 92.2 µM
# Procedure, shortened: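 Read-out: dye fluorescence at 490 nm ex/535 nm em (monomers) and 540 nm ex/590 nm em (aggregates) in HepG2 cells. Compound exposure 1 hr at 37C, followed by 30 min dye loading.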
# [3] = target: Tumor necrosis factor (Homo sapiens) (UniProt P01375); assay: qHTS assay to identify small molecules that stimulate Tumor Necrosis Factor-alpha (TNF-alpha) secretion (AID 651757; active = well fitted curve in the direction sought with a large enough effect in the signal ratio; the % refers to the signal ratio); settings: Human cells, HTRF 665/615 ratio; series mostly up to 92.2 µM
# Procedure, shortened: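 THP-1 cells, 3000/well; compound 17 hrs, 37 C; add cryptate/XL665 anti-TNF-alpha antibody pair; 3 hr RT; TR-FRET (HTRF) read of secreted TNF-alpha. Quantitative HTS format.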
# [4] = qHTS assay for environmental chemicals that activate the Aryl hydrocarbon Receptor (AhR) signaling pathway (AID 651777); settings: 1A2-DRE human hepatoma cells, luciferase, 24 h; activation: stronger effect = higher value; note: nearly all actives have a fitted effect of over 15% in size
# Procedure, shortened: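 Luminescence read-out: One-Glo added for 30 min at RT after 24 hr compound treatment (37 C, 5% CO2) of human hepatoma cells expressing a DRE/CYP1A2 promoter–luciferase reporter; increased signal indicates AhR activation.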
# [5] = target: Peroxisome proliferator-activated receptor alpha (Homo sapiens) (UniProt Q07869); assay: qHTS assay for small molecule agonists of the peroxisome proliferator-activated receptor alpha (PPARalpha) signaling pathway (AID 651778); settings: PathHunter PPARalpha complementation, chemiluminescence, 6 h; stronger effect = higher value
# Procedure, shortened: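 Chemiluminescence from complemented enzyme reported PPARalpha activation in cells after 6 hr of compound treatment at 37 C. The detection reagent was incubated for 60 min at room temperature, and compounds were scored as agonists.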
# [6] = target: Nuclear receptor ROR-gamma (Homo sapiens) (UniProt P51449); assay: qHTS assay for small molecule antagonists of the retinoid-related orphan receptor gamma (ROR-gamma) signaling pathway (AID 651802); settings: ROR-gamma antagonist cell reporter assay; series mostly up to 92.2 µM; note: nearly all actives have a fitted effect of over 60% in size; note: potency is the fitted concentration of half-maximal effect
# Procedure, shortened: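 Luciferase read-out: ONE-Glo luminescence after 30 min at room temperature, following 16hr doxycycline induction at 37C, 5% CO2 of CHO cells with TET-inducible ROR and RORE-LUC reporter; decreased luminescence = reduced reporter activity.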
# [7] = qHTS assay for small molecule agonists of the antioxidant response element (ARE) signaling pathway measured by Nrf2-dependant transcriptional activity (AID 720636; active = well fitted curve in the direction sought with a large enough effect in the repeat runs; an effect the other way counts as inactive or inconclusive;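 note: HepG2 cells with an ARE-driven luciferase reporter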); settings: ARE-luc HepG2, Nrf2 luciferase reporter, 16 h; series mostly up to 92.4 µM
# Procedure, shortened: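 HepG2 ARE-luc reporter line, 1% dialyzed FBS; 6 hr attachment at 37 C, compound pinned in, 16 hr at 37 C/5% CO2; ONE-Glo, 30 min RT, luminescence read.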
# [8] = qHTS assay for small molecule antagonists of the retinoid-related orphan receptor gamma (ROR-gamma) signaling pathway - cell viability counter screen (AID 720652; active = well fitted curve in the direction sought with a large enough effect in the repeat runs; an effect the other way counts as inactive or inconclusive;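 note: CHO reporter cells with doxycycline-induced ROR-gamma expression; compound exposure lasted 16 hr before ATP read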); settings: RORgamma reporter cell line viability counter screen; series mostly up to 92.2 µM
# Procedure, shortened: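 CHO RORE-LUC/TET-ROR line, 1,000 cells/well, 37 C 5% CO2 5 hr; cpd or DMSO + doxycycline induction, 16 hr. CellTiter-Glo, 30 min RT, luminescence = ATP content.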
# [9] = qHTS assay for small molecule disruptors of the mitochondrial membrane potential - 5 hr assay (AID 651755; calls by dose curve; note: nearly all actives have a fitted effect of over 40% in size); settings: JC-1-type ratio dye; series mostly up to 92.2 µM
# Procedure, shortened: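 Membrane-potential dye readout: red aggregate (540 ex/590 em) versus green monomer (490 ex/535 em) fluorescence after 30 min dye loading, following 5 hr compound exposure at 37C of overnight-plated HepG2 cells.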
# [10] = qHTS assay to identify small molecules that stimulate interleukin-8 (IL-8) secretion (AID 651758; active = well fitted activation curve with a large enough effect in the signal ratio; the % refers to the signal ratio); settings: HTRF ratio (665/615); series mostly up to 92.2 µM
# Procedure, shortened: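 Secreted IL-8 measured homogeneously by TR-FRET (two labelled anti-IL-8 antibodies, 1-3 h at room temperature) after a 16 h, 37 C compound treatment of THP-1 cells at 2000 cells/well.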
# Sequence of Peroxisome proliferator-activated receptor alpha (Homo sapiens) (Q07869 whole entry, looked up): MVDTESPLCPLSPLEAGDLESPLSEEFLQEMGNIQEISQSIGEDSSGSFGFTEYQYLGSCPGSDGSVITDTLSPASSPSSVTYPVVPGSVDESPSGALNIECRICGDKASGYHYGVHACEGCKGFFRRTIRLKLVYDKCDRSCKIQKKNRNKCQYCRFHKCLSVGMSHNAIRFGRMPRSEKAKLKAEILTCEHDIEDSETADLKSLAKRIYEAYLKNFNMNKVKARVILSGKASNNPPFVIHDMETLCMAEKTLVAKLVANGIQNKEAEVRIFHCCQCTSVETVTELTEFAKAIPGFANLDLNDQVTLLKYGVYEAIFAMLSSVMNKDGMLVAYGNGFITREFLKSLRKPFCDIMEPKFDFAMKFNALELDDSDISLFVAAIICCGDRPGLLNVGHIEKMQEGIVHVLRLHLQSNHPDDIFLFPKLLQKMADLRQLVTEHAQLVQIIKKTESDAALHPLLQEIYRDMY
# Sequence of Tumor necrosis factor (Homo sapiens) (P01375 whole entry, looked up): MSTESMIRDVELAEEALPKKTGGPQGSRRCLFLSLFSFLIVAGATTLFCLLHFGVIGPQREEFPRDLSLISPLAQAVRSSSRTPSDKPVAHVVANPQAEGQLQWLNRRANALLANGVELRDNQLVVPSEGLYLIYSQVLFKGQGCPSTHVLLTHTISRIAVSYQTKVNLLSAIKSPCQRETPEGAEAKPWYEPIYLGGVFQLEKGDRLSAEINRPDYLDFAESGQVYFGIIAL
# Sequence of Nuclear receptor ROR-gamma (Homo sapiens) (P51449 whole entry, looked up): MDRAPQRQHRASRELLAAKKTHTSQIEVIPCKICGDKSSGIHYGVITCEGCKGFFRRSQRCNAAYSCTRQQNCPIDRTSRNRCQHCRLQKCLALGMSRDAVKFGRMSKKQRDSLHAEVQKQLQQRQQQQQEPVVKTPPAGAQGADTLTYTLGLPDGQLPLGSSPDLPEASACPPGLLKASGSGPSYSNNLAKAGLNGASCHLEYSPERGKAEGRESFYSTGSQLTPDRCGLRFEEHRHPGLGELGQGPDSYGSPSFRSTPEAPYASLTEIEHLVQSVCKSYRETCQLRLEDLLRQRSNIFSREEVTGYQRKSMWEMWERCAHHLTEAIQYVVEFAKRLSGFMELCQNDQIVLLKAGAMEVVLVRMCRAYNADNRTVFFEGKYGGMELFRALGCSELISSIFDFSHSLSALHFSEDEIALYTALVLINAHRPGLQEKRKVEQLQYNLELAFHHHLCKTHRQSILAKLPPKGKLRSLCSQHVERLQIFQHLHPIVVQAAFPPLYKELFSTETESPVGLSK
SMILES,activation [1],Potency [2],outcome [3],activation [4],max response [5],Potency [6],outcome [7],outcome [8],Potency [9],outcome [10]
CC(C)(C)c1ccc(O)c(O)c1,-0.887% and -1.66%,37.6 µM (active),inactive,7.39% and 2.07%,11.7% and 0.802%,59.6 µM (active),inactive,–,–,–
O=C(Oc1ccccc1)c1ccccc1O,–,–,inactive,-0.0038% and 1.61%,7.82% and -2.96%,inactive,inactive,inactive,–,–
CCCCCCCCCCCC[N+](C)(C)Cc1ccccc1,3.11%,–,–,-1.52%,8.99%,–,inactive,–,–,–
O=C(Nc1ccc(Cl)cc1)Nc1ccc(Cl)c(Cl)c1,6.88%,–,–,–,-0.555%,–,inactive,–,–,–
Cc1cc(C(C)(C)C)c(O)c(C(C)(C)C)c1,-0.477%,–,inactive,0.771% and -0.0452%,0.589%,–,inactive,inactive,–,–
OCc1c[nH]c2ccccc12,-1.28%,inactive,inactive,2.25%,-6.59%,–,inactive,inactive,inactive,–
Nc1cccc2c(N)cccc12,-0.416% and 0.0033%,–,–,–,-0.422% and -2.29%,–,–,inactive,–,–
CCCCC(CC)COC(=O)c1ccccc1C(=O)O (stereo not given),–,inactive,inactive,–,–,inactive,inactive,inactive,inactive,inactive
O=C(NO)c1ccccc1,0.132%,–,inactive,-0.612%,-0.429%,inactive,inactive,inactive,–,inactive
CC(C)C(C)(C)C(C)(C)C(C)(C)S,-1.05% and -0.196%,–,inactive,1.1% and 1.7%,-3.79% and -2.56%,inactive,inactive,inactive,–,inactive
COC(=O)c1c(Cl)c(Cl)c(C(=O)OC)c(Cl)c1Cl,0.623%,–,–,0.102%,-0.617%,–,inactive,–,–,–
Oc1ccccc1,–,–,inactive,-1.73% and 0.212% and 0.333%,-1.31% and -1.33% and -1.91%,inactive,inactive,inactive,–,–
Cc1ccc(O)cc1,-0.225%,inactive,inactive,–,-0.0678%,–,inactive,inactive,inactive,–
CC(=O)OC/C=C(C)/C=C/C=C(C)/C=C/C1=C(C)CCCC1(C)C,-1.82% and 0.334%,inactive,inactive,-0.036% and -0.475%,-6.94% and -1.56%,inactive,–,inactive,inactive,–
C1=CC2C3C=CC(C3)C2C1 (stereo not given),-1.05%,–,inactive,0.971%,-3.12%,inactive,inactive,inactive,–,–
CN1C(=O)c2ccccc2C1=O,0.745%,–,–,1.05%,-1.08%,–,inactive,–,–,–
COc1cc(C=O)ccc1O,-1.8% and -1.55%,–,–,2.04% and 0.0367%,-1.16% and -2.1%,inactive,inactive,inactive,–,–
CCCC(=O)c1cc(O)c(O)cc1O,0.282%,–,–,-2.11%,-3.73%,inactive,inactive,–,inactive,–
O=C(c1ccccc1)c1ccccc1,–,inactive,inactive,-0.735% and 18.8%,-0.839% and -0.419%,–,inactive,inactive,inactive,–
CCCCCCCCCCCCCCCC[n+]1ccccc1,–,inactive,inactive,5.1%,1.85%,–,–,–,inactive,–
